Test results reported in the supplement of paper PMC3334620.
In all, about 33,000 sequences were measured (“E-score (-0.5 to 0.5)”: median about -0.021, highest 2% from about 0.32 on). The full list was thinned out, with the highest values kept by preference.

The sequences below were run against T1, Zap1 (UniProt P47043) (assay: PBM E-score (8-mer binding enrichment) (E-score (-0.5 to 0.5)); higher = stronger / more preferred TF binding). Conditions: protein concentration: 200 nM; construct: GST-full length.
T1 sequence: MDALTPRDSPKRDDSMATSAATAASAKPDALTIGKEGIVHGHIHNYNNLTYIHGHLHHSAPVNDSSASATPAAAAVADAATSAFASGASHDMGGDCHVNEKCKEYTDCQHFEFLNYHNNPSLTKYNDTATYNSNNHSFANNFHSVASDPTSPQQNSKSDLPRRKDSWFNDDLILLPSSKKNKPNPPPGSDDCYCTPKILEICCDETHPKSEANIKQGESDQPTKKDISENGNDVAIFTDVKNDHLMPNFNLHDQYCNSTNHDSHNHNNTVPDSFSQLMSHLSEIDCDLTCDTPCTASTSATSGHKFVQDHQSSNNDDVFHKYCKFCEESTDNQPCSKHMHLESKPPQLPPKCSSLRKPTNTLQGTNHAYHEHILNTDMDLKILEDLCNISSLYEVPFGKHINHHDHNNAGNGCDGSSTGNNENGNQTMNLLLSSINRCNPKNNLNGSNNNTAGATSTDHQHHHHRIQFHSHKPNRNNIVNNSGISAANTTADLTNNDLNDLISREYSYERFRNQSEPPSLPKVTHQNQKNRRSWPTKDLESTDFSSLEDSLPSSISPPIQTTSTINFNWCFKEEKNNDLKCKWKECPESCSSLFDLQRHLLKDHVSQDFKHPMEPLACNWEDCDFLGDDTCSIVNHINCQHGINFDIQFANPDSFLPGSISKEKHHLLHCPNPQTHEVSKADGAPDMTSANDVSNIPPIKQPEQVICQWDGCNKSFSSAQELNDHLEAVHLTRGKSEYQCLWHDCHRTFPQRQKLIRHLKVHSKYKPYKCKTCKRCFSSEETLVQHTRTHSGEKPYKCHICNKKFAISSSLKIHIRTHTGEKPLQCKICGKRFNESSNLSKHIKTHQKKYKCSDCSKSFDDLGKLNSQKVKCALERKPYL
Experimental: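 Universal 'all 10-mer' protein binding microarrays (Agilent AMADID 015681) probed with GST-tagged S. cerevisiae TFs (full-length or DBD) made by in vitro transcription/translation (PURExpress), about 100-200 nM. Bound TF was detected with fluorescent anti-GST. Each ungapped 8-mer (which stands for itself and its reverse complement) is scored by the PBM enrichment score (E-score), a modified Wilcoxon-Mann-Whitney statistic from -0.5 to +0.5, computed with the Universal PBM Analysis Suite. Scale: above 0.35 generally sequence-specific binding.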

Sequence | PBM E-score
ATGGGTCA | 0.359
ACCTTAAG | 0.269
AAATTCCT | -0.0586
TTTGAAAA | 0.273
CAAATAAC | 0.322
AGTGGGAA | 0.022
AGTAACTG | -0.154
CAATCCAG | -0.0505
ATTAATAG | 0.195
GGTAACTA | 0.313
CTGGTACC | 0.286
ACATACCT | 0.118
ACGATGCG | -0.223
AACCCTGA | 0.461
GATATATA | 0.2
GCTTAACA | -0.0361
ACGGTTGC | 0.117
CATAGAGC | -0.238
ACGAAGGA | -0.166
AACCTCTA | 0.351
CCAGGTAC | 0.17
CGGGTTAA | 0.356

Sequence | PBM E-score
AAATCACT | 0.0213
ACCTATAC | 0.249
CCAGAACA | -0.00016
GAGCGTAC | -0.162
CGATAACC | 0.46
CCAATTAC | 0.103
TACCCTGA | 0.406
TACCCCCA | 0.054
CATAACAA | 0.179
AACCGGTA | 0.0841
ACGGGTAG | 0.255
CGTTAGAG | -0.109
AAGTAACA | -0.0158
ATTATACA | 0.0605
ACAACCCT | 0.443
GGTATCAC | 0.0481
CCCCATAG | 0.201
TAAGTTCA | 0.0427
CGGTACAG | 0.12
CACGGGTA | 0.237
CTACCCGC | 0.244
AGGTACCG | 0.43

Sequence | PBM E-score
GCATAACC | 0.414
CGGTCATC | 0.131
AAACTTCT | 0.0376
CAACCCGC | 0.251
GCCCGCGC | -0.0387
GAGGGTAC | 0.374
ACCCTTCG | 0.373
AACCTCAA | 0.263
CCAGGTTC | -0.159
ACTGCTTC | -0.175
CGACGAAC | -0.0937
ACTCACCC | -0.0932
AGCTGTCC | -0.225
CATCAGGA | 0.0932
AAATATAT | 0.224
GAGGTAGC | 0.0662
ACAGCAAC | -0.00827
ATATCTGG | -0.138
ACTTAACC | 0.287
AGCAACAG | -0.195
TACCACAA | 0.359
AAGGTTGT | 0.384

Sequence | PBM E-score
GTAACCGA | 0.346
ACCCTCGC | 0.267
CAAGGGTG | 0.262
GGTGGTGA | 0.23
AGGTTATG | 0.475
ATGGTGCA | 0.0684
ACAAAGAA | 0.178
CCTGCTCG | -0.0742
CCTCTTGA | 0.148
AATTAATA | 0.332
AAACAGTG | 0.0759
CGGAGTAG | -0.149
GTCCTTTA | 0.132
AACCGCGC | 0.24
TACCGTGA | 0.247
CGGTTGTC | 0.279
ACCACAAA | 0.35
GCTGGTCA | 0.0223
CAACCCTG | 0.419
TCTCTTCA | -0.139
